“And” between values parts separate entries of the source, which are not always exact repeats. Equal entries are not always repeated. Records with an inconclusive call do not appear. The source made the active and inactive calls. Calls come from the whole dose curve; as a rule, active = well fitted activation curve with a large enough effect; inconclusive = small, poorly fitted or top-dose-only effect; inactive = no such curve, though single readings can be large or run the other way.

The assay is described as follows: Confirmation Concentration-Response Assay for Enhancers of SMN2 Splice Variant Expression for Probe SAR. The conditions noted are these: HEK293 SMN2 exon7 splicing luciferase reporter, luminescence; series mostly up to 46.1 µM. From the text:
NIH Chemical Genomics Center [NCGC] NIH Molecular Libraries Probe Production centers Network [MLPCN] MLPCN Grant: R03 MH084179-01 Assay Submitter (PI): Elliot Androphy NCGC Assay Overview: Spinal muscular atrophy (SMA) is caused by insufficient levels of the survival motor neuron protein SMN. The SMN locus on chromosome 5q13 contains two inverted copies of SMN called SMN1 and SMN2 which are 99% identical at the amino acid level. SMN1 is a fully functional protein and SMN2 skips exon 7 90% of the time. Skipping of exon 7 produces non-functional protein product. 10% of the SMN2 protein includes exon 7 and is fully functional. In the SMA disease state, mutations in the SMN1 locus are the cause of the disease state. Because only 10% of SMN2 is of the fully functional form, it is not sufficient to overcome the deficiency produced by the loss of the SMN1 product. A therapy that either increase the amount of SMN2 product made or to increase the inclusion of exon 7 has been proposed for the treatment of SMA. We have designed an assay to identify small molecules that can increase the amount of functional SMN2 product by appending a luciferase reporter gene after the native SMN2 gene, such that inclusion of exon 7 in the expressed product places the luciferase sequence in frame, thus generating functional luciferase enzyme.
NCGC Assay Protocol Summary: This screen utilizes a luciferase reporter gene assay, combining the promoter with the major portion of the native SMN2 cDNA (exons 1 -7, intron 8 , exon 8 fused to luciferase) stably expressed in HEK293 cells. Compounds that increase luciferase signal presumably enhance expression of the functional SMN2 splice variant. Passaging media contained DMEM w/ glutamax (+phenol red) 10% FCS, 1x pen/strep, 200 ug/ml hygro, 1x sodium pyruvate. Assay media contained DMEM w/ glutamax (-phenol red) 10% FCS, 1x pen strep, 1x pyruvate Sequence, Parameter, Value, Description (1) Cells, 5 uL, 2000 cells/well, 1536 TC treated White solid bottom plate (2) Time, 10-12 hours, 37C 5% CO2 (3) Compound, 23 nl, MLSMR Library (4) Control Compound, 23 nL, Sodium butyrate st 4.5mM (final) conc (5) Time, 30-36 hours, 37C 5% CO2 (6) Reagent, 3 ul, One Glo (TM) from Promega (7) Time, 5-15 minutes, Room temp (8) Detector, Viewlux: luminescent read, 60 second integration, high speed 2x binning Keywords: Spinal muscular atrophy, SMA, SMN2, high throughput screening, MLSMR, MLPCN, NIH Roadmap, qHTS and NCGC
In general terms: Reporter assays use an easily measured gene product as a stand-in for the process of interest.
As for `Cn1ccc2cc(-c3csc(N4CCC(C(N)=O)CC4)n3)ccc21`, the Potency was 4.34 µM (active). Take `CC(=O)c1ccc(-c2csc(N3CCC(C(N)=O)CC3)n2)cc1`: the Potency is 7.72 µM (active). For `NC(=O)C1CCN(c2nc(-c3cccs3)cs2)CC1`, the Potency was 7.72 µM (active). For `Cc1noc(C)c1-c1csc(N2CCC(C(N)=O)CC2)n1`, the Potency entry was “inactive”. To `NC(=O)C1CCN(c2nc(-c3ccc4occc(=O)c4c3)cs2)CC1` belongs 7.72 µM (active).

`Cc1ccc(-c2csc(N3CCC(C(N)=O)CC3)n2)cc1`: the Potency is 0.772 µM (active).

Turning to `NC(=O)C1CCN(c2nc(-c3cc4ccccc4o3)cs2)CC1`, the Potency is 8.67 µM (active). Take `COc1ccc(-c2csc(N3CCC(C(N)=O)CC3)n2)cc1`: the Potency is 4.34 µM (active). As to `CS(=O)(=O)c1ccccc1-c1csc(N2CCC(C(N)=O)CC2)n1`, the Potency result was “inactive”. `CS(=O)(=O)c1cccc(-c2csc(N3CCC(C(N)=O)CC3)n2)c1`: the Potency result was “inactive”.

In the case of `NC(=O)C1CCN(c2nc(-c3ccc(F)cc3)cs2)CC1`, the Potency is 3.45 µM (active). To `CN(C)c1cccc(-c2csc(N3CCC(C(N)=O)CC3)n2)c1` belongs 0.688 µM (active); to `NC(=O)C1CCN(c2nc(-c3ccccc3C(F)(F)F)cs2)CC1`, “inactive”; to `NC(=O)C1CCN(c2nc(-c3ccc(Br)cc3)cs2)CC1`, 708 nM (active) and 772 nM (active). On to `CC(=O)c1cccc(-c2csc(N3CCC(C(N)=O)CC3)n2)c1`, for which the Potency is 3.87 µM (active). For `NC(=O)C1CCN(c2nc(-c3cccc(N)c3)cs2)CC1`, the Potency result is “inactive”.

For `NC(=O)C1CCN(c2nc(-c3ccccc3Br)cs2)CC1`, the Potency entry is “inactive”.

`NC(=O)C1CCN(c2nc(-c3ccccc3-c3ccccc3)cs2)CC1`: the Potency entry was “inactive”. Regarding `NC(=O)C1CCN(c2nc(-c3cccnc3)cs2)CC1`, the Potency entry was “inactive”. Under `NC(=O)C1CCN(c2nc(-c3ccc4ccccc4c3)cs2)CC1` stands 4.87 µM (active); under `NC(=O)C1CCN(c2nc(-c3ccc4c(c3)OCCO4)cs2)CC1`, 0.688 µM (active). As for `CN(C)c1ccccc1-c1csc(N2CCC(C(N)=O)CC2)n1`, the Potency entry was “inactive”. For `NC(=O)C1CCN(c2nc(-c3ccccc3F)cs2)CC1`, the Potency was 1.37 µM (active).

These data come from PubChem BioAssay AID2514 (National Center for Advancing Translational Sciences (NCATS), 2010).
